4-MU autofl: 4-MU region autofluorescence; max dye-equivalent concentration, M; 59,000 tested, 11% active; compound autofluorescence, 340/450 nm, 4-MU equivalents; hits give high values; in the data active means max dye-equivalent concentration above about 10 nM; inconclusive means mostly about 1.1 nM to 9.6 nM
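Compounds in 100 mM Tris, pH 8.0, incubated 15 min at room temperature, then fluorescence read at 340 nm excitation/450 nm emission. Signal converted to 4-MU dye-equivalent concentration using an on-plate six-point 4-MU standard curve.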
AID923: qHTS Assay for Allosteric/Competitive Inhibitors of Caspase-1: Spectroscopic Profiling in AFC Spectral Region. 75,000 tested, 1.1% active. AID 923, 2007. Potency, µM (highest dose often 57.5 µM), inactives show at the highest dose fluorescence increase, usual class: activators. compound fluorescence, AFC spectral region (405/520 nm); further: potency means the concentration at half of the fitted maximal effect; 0% is about no effect
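Compound autofluorescence profiled at 405 nm ex/520 nm em during kinetic caspase 1 run (50 nM enzyme, 5 uM Ac-WEHD-AFC, HEPES pH 7.5, 10 mM DTT). Titration up to 57 uM; baseline from regression intercept, normalized to AFC standard curve.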
A350 fluor: compound fluoresces in the Alexa 350 spectral region; max dye-equivalent concentration, M; Compound autofluorescence, 340/450 nm, Alexa 350 dye-equivalents; hits give high values; 59,000 tested, 11% active; in the data active means max dye-equivalent concentration above about 10 nM; inconclusive means mostly about 1.1 nM to 9.6 nM
HADH2 inhib: blocks human hydroxyacyl-CoA dehydrogenase type II | recombinant HADH2, NADH fluorescence, beta-hydroxybutyryl-CoA | Q99714 | AID 886 | Potency, µM (doses to about 57.1 µM), for the others: at the highest dose activity change, negative = inhibition, most hits filed as inhibitors | 73,000 tested, 3.4% active; further: potency means the concentration at half of the fitted maximal effect; on the % scale 0 is the no-effect control and ±100 the full control effect; nearly all actives have a fitted effect of over 60% in size
Target sequence (Q99714 whole entry, looked up, one chain of several): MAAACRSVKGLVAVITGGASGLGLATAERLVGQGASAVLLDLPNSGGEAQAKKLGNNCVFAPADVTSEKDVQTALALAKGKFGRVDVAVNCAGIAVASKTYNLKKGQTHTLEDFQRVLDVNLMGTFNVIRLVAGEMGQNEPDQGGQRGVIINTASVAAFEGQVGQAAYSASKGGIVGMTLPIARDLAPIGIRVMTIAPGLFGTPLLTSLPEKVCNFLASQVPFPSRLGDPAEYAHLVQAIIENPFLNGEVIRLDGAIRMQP
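E. coli-expressed His-tagged HADH2 tested at 20 nM in alkaline Tris buffer (pH 9.0); oxidation of 90 uM beta-hydroxybutyryl-CoA with 1 mM NAD+ tracked fluorimetrically for 4 min.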
HSD17B inh: inhibitors of human HSD17B10 dehydrogenase; Potency, µM (doses to about 57.1 µM), inactives show at the highest dose activity change, negative = inhibition, most hits filed as inhibitors; recombinant HSD17B10, NADH fluorescence kinetic; 75,000 tested, 7.6% active; Q99714;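 further: the protocol describes HADH2 (HSD17B10) and not the HSD17B4 of the title; potency means the concentration at half of the fitted maximal effect; on the % scale 0 is the no-effect control and ±100 the full control effect; nearly all actives have a fitted effect of over 70% in size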
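Activity followed as NADH fluorescence increase (ex 360, em 450 nm) every 30 seconds for 4 min, using final 90 uM beta-hydroxybutyryl CoA and 1 mM NAD+. Recombinant His-tagged enzyme, 20 nM, pH 9.0 Tris buffer, 15 min compound preincubation.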
CRE Fsk mod: alters forskolin-stimulated CRE reporter signaling in CHO cells; 71,000 tested, 2.5% active; Potency, µM (doses to about 38.2 µM), for inactives: top-dose activity change, negative = inhibition, actives largely listed as activators; CHO CRE-bla reporter (cAMP response element driving beta-lactamase), forskolin EC10, beta-lactamase ratio; AID 662; active means well fitted activation curve with a large enough effect in the signal ratio, with a control signal flat, not every such curve was filed as active; inconclusive means small, poorly fitted or top-dose-only effect, or effect the other way, or a change in a side signal; the % refers to the signal ratio; further: potency means the concentration at half of the fitted maximal effect; % of control where 0% means no effect
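The 460nm/530nm emission ratio after CCF4 loading defined %Activity, from which AC50 values were obtained. CRE-bla CHO cells received compound dilution series together with an EC10 level of NKH 477 for 3 hours at 37 degrees Celsius.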
* = called active by the depositor; i = inactive; ? = inconclusive; / = not tested or not shown; ! = not confirmed by another sample; [ ] = another dose, or the depositor's remark. Shown are actives, neighbours in structure and some others; about 14% of the full set was active somewhere. Unless noted, the call rests on the fitted dose curve; in most records, active means well fitted curve in the direction sought with a large enough effect; inconclusive means small, poorly fitted or top-dose-only effect, or another doubt; inactive means no such curve, though single readings can be large; an effect the other way counts as inactive or inconclusive.

SMILES	4-MU autofl	AID923	A350 fluor	HADH2 inhib	HSD17B inh	CRE Fsk mod
CCCCCCCC1=Cc2ccccc2C(CC(C)=O)N1C(=O)OC (stereo unspecified)	/	1%[11.5 µM]	/	-1%[11.4 µM]	-5%[11.4 µM]	/
CN(Cc1ccccc1)c1nc2c(c(=O)[nH]c(=O)n2C)n1C	i	0%	i	7%	18%	12%
FC(F)(F)c1cc(CN2CC[C@@]3(CCCNC3)C2)cc(C(F)(F)F)c1	i	3%	i	1%	5%	4%
CCc1ccccc1S(=O)(=O)Cc1ccc(C(=O)N2CCN(c3ccccn3)CC2)o1	/	1%	/	-1%	0%	12%
O=C1c2ccccc2-c2ccc(NC(=O)[C@H]3CCCC[C@@H]3C(=O)O)cc21	i	-2%[11.5 µM]	i	2%[11.4 µM]	-4%[11.4 µM]	?
CCCCCCC1C(C#N)=C(N)OC2=C1C(=O)CC(C)(C)C2 (stereo unspecified)	/	-2%	/	-12%	-21%	10µM*
COc1ccc(OC)c(-c2cc(C(=O)N3CCc4ccccc4C3)no2)c1	?	2%	?	?	32µM*	5µM*
COC(=O)c1cccc(Oc2nc(N3CCOCC3)nc(N3CCOCC3)n2)c1	i	1%	i	8%	3%	4%
C=CCn1c(=O)/c(=C/c2ccc(Cl)cc2)s/c1=C(/C#N)c1nnc2n1CCCCC2	i	4%	i	-6%	17%	?
Cc1ccc(S(=O)(=O)n2c3ccccc3c3nnc(C(=O)c4ccccc4)nc32)cc1	/	1%[11.5 µM]	/	10%[11.4 µM]	-2%[11.4 µM]	/
CCN1C(C)=C(C(=O)OC)C(c2ccccc2)N2C(=O)[C@](O)(C(=O)OC)C(c3ccccc3)C(C(C)=O)=C12 (stereo partly specified)	/	-1%[11.5 µM]	/	11%[11.4 µM]	6%[11.4 µM]	/
O=c1[nH]c2cc(Cl)c(Cl)cc2[nH]c1=O	?	-2%	?	-26%	25µM*!	-13%
CCOC(=O)c1c(NC(=O)OC)sc(C(=O)N(C)C)c1C	/	0%	/	-21%[11.4 µM]	-12%	4µM*
Cn1cccc1C(=O)N1CCC[C@@]2(CCN(c3ccccc3)C2)C1	i	0%	i	13%	0%	-18%
Cn1c2ccccc2c2c(C(=O)O)cn(C3CCCC3)c(=O)c21	/	-2%	/	?	32µM*	2%
CCn1c(SCc2ccc(C#N)cc2)nnc1-c1ccc(S(=O)(=O)N2CCCCC2)cc1	5.7e-07M*	2%	4.3e-07M*	-9%	25µM*	-4%
CCn1c(SCC(=O)Nc2cccc(C)n2)nnc1-c1ccco1	i	1%	i	-2%	8%	10%
CCn1cc(C(=O)NCc2cccnc2)c2cc(OC)c(OC)cc2c1=O	i	0%	i	0%	5%	5µM*
COCCNc1nc(C)nc2c1nc(-c1ccccc1)n2CCN1CCCC1	/	1%	/	3%	25µM*	18%
CC(C)c1nc(SCc2ccccn2)c2c(=O)n(C)c(=O)n(C)c2n1	/	1%	/	4%	-3%	5µM*
CCCc1nc(NC2CCCCC2)c(C#N)c2c1COC(C)(C)C2	3.2e-08M*	/	2.9e-08M*	/	/	/
c1ccc2nc3c(nc2c1)sc1nc2ccccc2n13	1.4e-06M*	-2%	1.7e-06M*	?	1%	1%
Cc1c(CNC(=O)c2cnn3c2NC(c2ccc(Br)cc2)CC3C(F)(F)F)cnn1C (stereo unspecified)	i	-3%	i	3%	4%	-21%
CCCCCC1=C2CNC(CCC)(C(=O)OC)C=C2C(C)C1=O (stereo unspecified)	/	8%	/	0%	?	-9%
Cc1cc(-c2ccccc2)c(C#N)c(N)n1	/	10%	/	i	25µM*	13µM*
SMILES	4-MU autofl	AID923	A350 fluor	HADH2 inhib	HSD17B inh	CRE Fsk mod
Fc1cccc(-c2cc3nc4c(c(N5CCC6(CC5)OCCO6)n3n2)CCCC4)c1	9.5e-08M*	0%	8.3e-08M*	?	?	21%
CCC(C)(C)NC(=O)CN(C(=O)c1snc(C(N)=O)c1N)c1ccc2c(c1)OCCO2	?	-2%	?	9%	-3%	?
CCOc1ccccc1O[C@@H](c1ccccc1)[C@@H]1CNCCO1	/	-2%	/	6%	4%	-3%
c1ccc(-c2nc(NCC3CCCO3)c3ccccc3n2)nc1 (stereo unspecified)	i	/	i	/	/	/
Cc1nnc2c(-c3ccccc3)nc3ccccc3n12	/	2%	/	5%	?	?
CCC(=O)N1CCN(c2ccccc2NC(=O)COc2cc(C)ccc2C(C)C)CC1	i	-2%	i	-8%	-6%	?
Cc1cccc(CNc2ccnc(-c3cccc(C#N)c3)n2)c1	i	3%	i	?	?	19%
C[N+]1(C)C[C@@H](O)C[C@@H]1C(=O)[O-]	i	1%[25.7 µM]	i	3%[25.6 µM]	7%[25.6 µM]	-1%[17.1 µM]
O=c1[nH]c(=O)n(Cc2ccccc2)c2nc(-c3ccco3)cc(C(F)(F)F)c12	1.2e-06M*	13%	1.6e-06M*	i	13µM*	2.5µM*
COC(=O)NC(/C(C(=O)OC)=C(\C)NCc1ccccc1)c1cccc(F)c1 (stereo unspecified)	/	-1%[11.5 µM]	/	23%[11.4 µM]	2%[11.4 µM]	/
S=C([S-])NCCNC(=S)[S-].[Zn+2]	/	0%	/	4µM*	5µM*	-21%
C[C@H]1C2=C3C(C[C@H]4C(=O)N(c5ccccc5)C(=O)[C@H]4[C@H]3[C@@]3(Cc4ccccc4)C(=NCCc4c[nH]c5ccccc45)OC(=O)N3C2=O)[C@H]2C(=O)N(c3ccccc3)C(=O)[C@H]21 (stereo partly specified)	/	1%	/	/	-12%	/
CC(=O)c1cccc(NS(=O)(=O)c2cccc(C(=O)O)c2)c1	/	0%	/	-6%	8%	/
Cc1cc2nnc(SC(C)C#N)n2c2ccccc12 (stereo unspecified)	?	-2%	?	-6%	-10%	?
CC1(C)CC(=O)c2cc(C(=O)NC3CCSC3=O)c(=O)n(-c3ccccc3)c2C1 (stereo unspecified)	i	1%	i	-21%	25µM*	?
FC(F)(F)c1nc2nncn2c2c1CCCCC2	1.1e-07M*	-2%	1.6e-07M*	-21%	25µM*	?
COc1ccc2c(c1OC)OCC(c1ccc(OC)c(OC)c1OC)C2 (stereo unspecified)	/	-3%	/	/	-9%	/
CCOCC(=O)Nc1cc(-c2cn3cccnc3n2)ccc1C	3.6e-06M*	3%	3.8e-06M*	6.3µM*	32µM*	?
Cc1nn(Cc2ccccc2)c(C)c1NC(=O)c1cc(-c2ccc3c(c2)OCO3)on1	1.3e-08M*	0%	?	7%	-11%	?
O=C(Nc1cccc(NC(=O)c2ccc(-c3cccc(Br)c3)o2)c1)c1ccco1	1.7e-08M*	2%	1.9e-08M*	?	32µM*	7%
CCc1nc(SCC(=O)Nc2nccs2)c2oc3ccccc3c2n1	i	-1%	i	?	-12%	1.3µM*
CCC(C)NC(=O)CS(=O)Cc1nc(-c2ccccc2C)oc1C (stereo unspecified)	/	-2%	/	-18%	-9%	-3%
c1ccc(-n2c(-c3ccncc3)nnc2-c2cccs2)cc1	i	1%	i	0%	32µM*	10%
c1ccc(-n2nnnc2SCc2cn3ccccc3n2)cc1	i	3%	?	-2%	1%	?

Source: PubChem
